PubChem BioAssay (NCI)
The panel holds about 83,000 compounds, 20% with a hit somewhere; the sample as a whole holds those more often.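 Single-concentration screen, 48 h exposure, 96-well plates. Endpoint: percent growth. Below 10 = active.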 Unmarked numbers belong to inactive results. Activity calls are given as the source filed them.

The compounds below were run on UACC-62 melanoma (assay: NCI-60 one-dose screen, 48 h (100 = growth as untreated, 0 = no growth, -100 = all killed)). Settings: 10 µM unless noted.

Row | SMILES | growth
1 | Cn1cc(-c2cc3nc(-c4cn(C)c5ncc(Br)cc45)cc(N)n3n2)c2cc(Cl)ccc21 | -96% (active)
2 | Cn1cc(-c2cc(N)n3nc(-c4cn(C)c5ncccc45)cc3n2)c2cccnc21 | 102%
3 | Cc1ccc([C@H]2C(C(=O)c3ccc(Cl)cc3)C3(N[C@@H]2c2ccccc2)C(=O)Nc2ccc(Cl)cc23)cc1 (some centres not stated) | 33.8%
4 | O=C(Cn1c(/C=C/c2ccccc2)nc2ccccc2c1=O)Nc1ccc(Cl)cc1 | 90.4%
5 | CC12CC[C@@H]3[C@]4(C)COC(c5cn[nH]c5-c5cccc(Cl)c5)O[C@@H]4CC[C@@]3(C)[C@@H]1CC(C1=CCOC1=O)O2 (some centres not stated) | 26.9%
6 | CCCCSc1nc(Nc2ccc(S(N)(=O)=O)cc2)c(C#N)c(-c2cc(OC)c(OC)c(OC)c2)n1 | 21.9%
7 | CCOC(=O)/C=C/c1cccc2c1C(=O)NC(C)(c1cc3cc(Cl)ccc3oc1=O)N2 (configuration not stated) | 13.4%
8 | O=C(c1ccc(OCCN2CCOCC2)cc1)C1[C@H](c2ccc(Cl)cc2)[C@@H](c2ccccc2)NC12C(=O)Nc1ccc(Cl)cc12 (some centres not stated) | 40.1%
9 | CC(C)c1sc(NC(=O)c2cc(NC(=O)c3cc(NC(=O)c4nccn4C)cn3C)cn2C)nc1C(=O)NCCCN(C)C | 66.3%
10 | COc1c(F)ccc(C(=O)Nc2ccc3nc(NC(=O)C4CCCN(S(=O)(=O)c5ccc(Cl)cc5)C4)sc3c2)c1F (configuration not stated) | 67.1%
11 | O=C(N1c2ccccc2Sc2ccccc21)n1ccc2cccnc21 | 47.5%
12 | Cn1cc(-c2cc(N)n3nc(-c4cn(C)c5ncc(Br)cc45)cc3n2)c2cc(Br)cnc21 | -82.3% (active)
13 | CC1=C(C#N)C2=NNCC(c3ccccc3)=NN2C(c2ccccc2)=C1 | 96%
14 | C=C1CC[C@@H]2[C@]3(C)COC(c4cn[nH]c4-c4ccc(F)cc4)O[C@@H]3CC[C@@]2(C)[C@@H]1C/C=C1/C(=O)OCC1O (some centres not stated) | -73.7% (active)

What follows are compounds tested on LOX IMVI melanoma in the same assay as above. Settings: 10 µM.

Row | SMILES | growth
15 | Cn1cc(-c2cc3nc(-c4cn(C)c5ncccc45)cc(N)n3n2)c2cc(Cl)ccc21 | -100% (active)
16 | CC12CC[C@@H]3[C@]4(C)COC(c5c(F)cccc5F)O[C@@H]4CC[C@@]3(C)[C@@H]1CC(C1=CCOC1=O)O2 (some centres not stated) | 73.1%
17 | Cc1nc(Nc2ncc(C(=O)Nc3c(C)cccc3Cl)s2)cc(N2CCN(CCCNC(=O)COc3ccc(C4CCC(=O)NC4=O)cc3)CC2)n1 (configuration not stated) | -96.6% (active)
18 | Cn1cc(NC(=O)c2cc(NC(=O)c3ccc(/C=C/c4ccccc4)cc3)cn2C)cc1C(=O)NCCCN1CCOCC1 | -97.5% (active)
19 | Cc1ccccc1[C@H]1C(C(=O)c2ccc(Cl)cc2)C2(N[C@@H]1c1ccccc1)C(=O)Nc1ccc(Br)cc12 (some centres not stated) | -95.3% (active)
20 | Brc1ccc(N/N=C/c2c[nH]c3ccc(Br)cc23)nc1 | -100% (active)
21 | C=C1CCC2C3(C)COC(c4ccccc4)OC3CCC2(C)C1CC(Sc1ccccc1)C1=CCOC1=O (configuration not stated) | -98% (active)
22 | Clc1cccc(N/N=C/c2c[nH]c3ccc(Br)cc23)n1 | -60.9% (active)
23 | COc1c(F)ccc(C(=O)Nc2ccc3nc(NC(=O)C4CCCN(S(=O)(=O)c5cccc(C(F)(F)F)c5)C4)sc3c2)c1F (configuration not stated) | 86.5%
24 | O=c1oc2ccc(Br)cc2cc1C1=CSc2nc3sc4c(c3c(=O)n2N=C1)CCCC4 | 86.4%
25 | CC(=O)/C=C/c1cccc2c1C(=O)NC(C)(c1cc3cc(Br)ccc3oc1=O)N2 (configuration not stated) | 14.8%
26 | O=c1[nH]c(=O)c2c(-c3cc4ccccc4oc3=O)ccnc2[nH]1 | 65.3%
27 | O=C(/C=C/Nc1ccc2oc(=O)ccc2c1)c1cc2cc(Br)ccc2oc1=O | 99.3%
28 | CC1(c2cc3cc(Cl)ccc3oc2=O)NC(=O)c2c(/C=C/C(=O)OC3CC4CCC3(C)C4(C)C)cccc2N1 (configuration not stated) | 78.9%
29 | COc1ccc(-c2ccnc(SCc3cc4ccccc4[nH]c3=O)n2)cc1OC | 18.8%
30 | CC12CC[C@@H]3[C@]4(C)COC(c5cn[nH]c5-c5cccc(Br)c5)O[C@@H]4CC[C@@]3(C)[C@@H]1CC(C1=CCOC1=O)O2 (some centres not stated) | -8.01% (active)
31 | O=C(c1ccc(OCCN2CCOCC2)cc1)C1[C@H](c2ccc(Cl)cc2)[C@@H](c2ccccc2)NC12C(=O)Nc1ccc(Br)cc12 (some centres not stated) | -75.2% (active)
32 | COc1ccc2c(c1)c(/C=N/Nc1ccc3ccccc3n1)cn2C | -97.9% (active)
33 | CN(C)CCOc1ccc(C(=O)C2[C@H](c3ccc(Cl)cc3)[C@@H](c3ccccc3)NC23C(=O)Nc2ccc(Br)cc23)cc1 (some centres not stated) | -100% (active)

Row | SMILES | growth
34 | O=c1[nH]c2ccc(Cl)cc2cc1CSc1nccc(-c2ccc(Cl)cc2)n1 | 57.5%
35 | COc1cccc(/C=C/c2nc3ccccc3c(=O)n2CC(=O)Nc2ccc(Cl)cc2)c1 | 39.8%
36 | CCCSc1nc(Nc2ccc(S(N)(=O)=O)cc2)c(C#N)c(-c2cc(OC)c(OC)c(OC)c2)n1 | 5.09% (active)
37 | CC(/C=C1\SC(=S)N(CCCC(=O)NC(CC(C)C)C(=O)O)C1=O)=C\c1ccccc1 (configuration not stated) | 53.2%
38 | COc1ccc(/C=C/c2nc3ccccc3c(=O)n2CC(=O)Nc2ccc(Cl)cc2)cc1 | 36.5%
39 | Cn1cc(-c2cc3nc(-c4cn(C)c5ncc(Br)cc45)cc(N)n3n2)c2cc(Cl)ccc21 | -95.1% (active)
40 | Cn1cc(-c2cc(N)n3nc(-c4cn(C)c5ncccc45)cc3n2)c2cccnc21 | -100% (active)
41 | Cc1ccc([C@H]2C(C(=O)c3ccc(Cl)cc3)C3(N[C@@H]2c2ccccc2)C(=O)Nc2ccc(Cl)cc23)cc1 (some centres not stated) | 39.8%
42 | O=C(Cn1c(/C=C/c2ccccc2)nc2ccccc2c1=O)Nc1ccc(Cl)cc1 | 25.4%
43 | CC12CC[C@@H]3[C@]4(C)COC(c5cn[nH]c5-c5cccc(Cl)c5)O[C@@H]4CC[C@@]3(C)[C@@H]1CC(C1=CCOC1=O)O2 (some centres not stated) | 40.3%
44 | CCCCSc1nc(Nc2ccc(S(N)(=O)=O)cc2)c(C#N)c(-c2cc(OC)c(OC)c(OC)c2)n1 | 7.76% (active)
45 | CCOC(=O)/C=C/c1cccc2c1C(=O)NC(C)(c1cc3cc(Cl)ccc3oc1=O)N2 (configuration not stated) | 22.2%
46 | O=C(c1ccc(OCCN2CCOCC2)cc1)C1[C@H](c2ccc(Cl)cc2)[C@@H](c2ccccc2)NC12C(=O)Nc1ccc(Cl)cc12 (some centres not stated) | -45.5% (active)
47 | CC(C)c1sc(NC(=O)c2cc(NC(=O)c3cc(NC(=O)c4nccn4C)cn3C)cn2C)nc1C(=O)NCCCN(C)C | 29.8%
48 | COc1c(F)ccc(C(=O)Nc2ccc3nc(NC(=O)C4CCCN(S(=O)(=O)c5ccc(Cl)cc5)C4)sc3c2)c1F (configuration not stated) | 76%
49 | O=C(N1c2ccccc2Sc2ccccc21)n1ccc2cccnc21 | 44.8%
50 | Cn1cc(-c2cc(N)n3nc(-c4cn(C)c5ncc(Br)cc45)cc3n2)c2cc(Br)cnc21 | -100% (active)
51 | CC1=C(C#N)C2=NNCC(c3ccccc3)=NN2C(c2ccccc2)=C1 | 109%
52 | C=C1CC[C@@H]2[C@]3(C)COC(c4cn[nH]c4-c4ccc(F)cc4)O[C@@H]3CC[C@@]2(C)[C@@H]1C/C=C1/C(=O)OCC1O (some centres not stated) | -100% (active)
